Measured values published in PubChem BioAssay (Tox21).
Inconclusive results are not listed. The source made the active and inactive calls. Unless noted, the call rests on the fitted dose curve.

Columns and labels:
[1] = Nuclear factor erythroid 2-related factor 2/antioxidant responsive element (Nrf2/ARE) small molecule agonists: qHTS cell viability counter screen in human keratinocytes (AID 1919968; active means well fitted curve in the direction sought with a large enough effect in the repeat runs; an effect the other way counts as inactive or inconclusive; further: nearly all actives have a fitted effect of over 55% in size; further: potency means the concentration at half of the fitted maximal effect)
Outline: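 Fluorescence read-out from CellTiter-Fluor after 1 h at 37 C. Wells held HaCaT-derived ARE-luciferase reporter cells (1,500/well) treated 23 h with DMSO-dissolved compounds. Run in the same wells as the luciferase agonist read.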

[2] = biological target: Gonadotropin-releasing hormone receptor (Homo sapiens) (UniProt P30968); experiment: Human gonadotropin-releasing hormone receptor (GnRHR) small molecule agonists, calcium flux assay in GnRHR-HEK293 cells (AID 1920063); further: nearly all actives have a fitted effect of over 35% in size; further: potency means the concentration at half of the fitted maximal effect
Gonadotropin-releasing hormone receptor (Homo sapiens), sequence (P30968 whole entry, looked up): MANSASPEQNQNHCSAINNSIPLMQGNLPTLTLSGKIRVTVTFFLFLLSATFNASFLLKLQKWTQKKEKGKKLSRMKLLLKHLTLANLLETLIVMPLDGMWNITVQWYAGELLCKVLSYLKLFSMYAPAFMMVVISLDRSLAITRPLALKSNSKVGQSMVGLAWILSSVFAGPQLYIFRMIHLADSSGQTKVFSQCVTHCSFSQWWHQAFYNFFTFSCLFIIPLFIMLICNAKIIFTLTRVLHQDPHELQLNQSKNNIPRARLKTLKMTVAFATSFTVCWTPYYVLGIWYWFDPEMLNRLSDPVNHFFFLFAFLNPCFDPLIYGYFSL
Outline: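 Calcium-dye fluorescence, Ex/Em=480/540, recorded every 1 sec over 3 min after compound addition to GnRHR-HEK293 cells. Cells had been seeded 18 hours earlier and dye-loaded for 1 hour at 37 C. Fifteen concentrations, triplicates.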

[3] = biological target: KiSS-1 receptor (Homo sapiens) (UniProt Q969F8); experiment: Human kisspeptin (KISS1R) small molecule agonists, calcium flux assay in KISS1R-HEK293 cells (AID 1920064; active means well fitted curve in the direction sought with a large enough effect in the repeat runs; an effect the other way counts as inactive or inconclusive)
KiSS-1 receptor (Homo sapiens), sequence (Q969F8 whole entry, looked up): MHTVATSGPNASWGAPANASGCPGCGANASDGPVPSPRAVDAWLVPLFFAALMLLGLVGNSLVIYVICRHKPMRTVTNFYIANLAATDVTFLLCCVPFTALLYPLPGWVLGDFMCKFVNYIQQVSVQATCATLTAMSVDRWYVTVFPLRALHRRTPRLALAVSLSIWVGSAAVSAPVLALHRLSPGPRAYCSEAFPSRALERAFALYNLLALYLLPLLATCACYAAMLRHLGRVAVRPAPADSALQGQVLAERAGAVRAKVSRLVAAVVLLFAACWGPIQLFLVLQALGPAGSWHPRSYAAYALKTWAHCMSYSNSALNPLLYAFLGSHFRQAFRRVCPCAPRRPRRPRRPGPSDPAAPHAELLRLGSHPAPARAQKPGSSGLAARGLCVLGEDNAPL
Outline: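 Calcium flux read-out: kinetic fluorescence at Ex/Em=480/540, 1 s intervals over 3 min, after pin-tool compound addition to dye-loaded KISS1R-HEK293 cells. Fifteen concentrations, triplicates.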

[4] = G protein-coupled receptor (GPCR) small molecule agonists, calcium flux assay: HEK293 wild type cell line counter screen (AID 1920065)
Outline: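 Agonist mode; 18 h seeding at 37 C, 1 h dye load at 37 C; compounds pinned from DMSO, ATP as positive control; kinetic fluorescence 480/540 nm, 3 min, 1 s reads; 15 concentrations, triplicate.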

[5] = p53 small molecule agonists, cell-based qHTS assay with human liver microsomes (AID 1963577);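 further: p53 response element beta-lactamase reporter cells with liver microsomes plus NADPH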
Outline: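 16 h, 37 C exposure of p53RE-bla cells to compounds with human liver microsomes and NADPH (0.5 mg/mL final each); detection via LiveBLAzer mixture, 2 h dark at room temperature.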

[6] = p53 small molecule agonists, cell-based qHTS assay with rat liver microsomes (AID 1963578)
Outline: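 With rat liver microsomes and NADPH present (0.5 mg/mL final each), p53RE-bla cells are treated with compound for 16 h at 37 C. LiveBLAzer detection mixture is then applied for 2 h at room temperature in the dark.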

[7] = p53 small molecule agonists, cell-based qHTS assay with human liver microsomes: qHTS cell viability counter screen (AID 1963579); further: nearly all actives have a fitted effect of over 45% in size
Outline: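 In this multiplexed counter screen, the reporter plates were subsequently treated with CellTiter-Glo so that cell viability, reflected by luminescence, could be recorded for p53RE-bla cells dosed 16 h with compounds under microsomal activation (HLM and NADPH).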

[8] = p53 small molecule agonists, cell-based qHTS assay with rat liver microsomes: qHTS cell viability counter screen (AID 1963580); further: nearly all actives have a fitted effect of over 45% in size
Outline: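 Cytotoxicity counter screen: intracellular ATP read by CellTiter-Glo luminescence in the p53 reporter wells. HCT-116 p53RE-bla cells were treated for 16 h at 37 C alongside rat liver microsomes and NADPH, each 0.5 mg/mL final.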

[9] = p53 small molecule agonists, cell-based qHTS assay: qHTS cell viability counter screen (AID 1963581); further: nearly all actives have a fitted effect of over 45% in size
Outline: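 Cytotoxicity read-out: ATP-based luminescence (CellTiter-Glo, 30 min RT) measured in the same wells as the p53 reporter assay, HCT-116 p53RE-bla cells, 16 h compound exposure at 37 C.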

[10] = biological target: 5-hydroxytryptamine receptor 2A (Homo sapiens) (UniProt P28223); experiment: 5-hydroxytryptamine receptor 2A (HTR2A) small molecule agonists, cell-based qHTS assay (AID 1963587); further: nearly all actives have a fitted effect of over 30% in size
5-hydroxytryptamine receptor 2A (Homo sapiens), sequence (P28223 whole entry, looked up): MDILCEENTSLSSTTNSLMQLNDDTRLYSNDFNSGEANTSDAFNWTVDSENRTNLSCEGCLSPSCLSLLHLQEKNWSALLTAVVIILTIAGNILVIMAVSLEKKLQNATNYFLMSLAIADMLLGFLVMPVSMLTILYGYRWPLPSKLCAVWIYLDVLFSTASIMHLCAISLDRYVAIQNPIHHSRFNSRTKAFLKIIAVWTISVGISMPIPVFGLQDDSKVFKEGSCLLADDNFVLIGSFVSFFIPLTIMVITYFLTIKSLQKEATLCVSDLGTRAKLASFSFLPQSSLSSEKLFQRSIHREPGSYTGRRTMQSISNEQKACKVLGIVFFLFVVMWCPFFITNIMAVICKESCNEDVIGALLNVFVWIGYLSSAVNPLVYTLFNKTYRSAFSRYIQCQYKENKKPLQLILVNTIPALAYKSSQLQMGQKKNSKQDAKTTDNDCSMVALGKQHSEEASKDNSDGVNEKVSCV
Outline: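 Kinetic calcium-flux fluorescence (2 min, 1 sec intervals) after compound addition in agonist mode. HTR2A-CHO cells were cultured 18 h, then dye-loaded 1 h at 37 C.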

[11] = biological target: Muscarinic acetylcholine receptor M1 (Homo sapiens) (UniProt P11229); experiment: Cholinergic receptor muscarinic 1 (CHRM1) small molecule antagonists, cell-based qHTS assay (AID 1963588); further: nearly all actives have a fitted effect of over 40% in size; further: potency means the concentration at half of the fitted maximal effect
Muscarinic acetylcholine receptor M1 (Homo sapiens), sequence (P11229 whole entry, looked up): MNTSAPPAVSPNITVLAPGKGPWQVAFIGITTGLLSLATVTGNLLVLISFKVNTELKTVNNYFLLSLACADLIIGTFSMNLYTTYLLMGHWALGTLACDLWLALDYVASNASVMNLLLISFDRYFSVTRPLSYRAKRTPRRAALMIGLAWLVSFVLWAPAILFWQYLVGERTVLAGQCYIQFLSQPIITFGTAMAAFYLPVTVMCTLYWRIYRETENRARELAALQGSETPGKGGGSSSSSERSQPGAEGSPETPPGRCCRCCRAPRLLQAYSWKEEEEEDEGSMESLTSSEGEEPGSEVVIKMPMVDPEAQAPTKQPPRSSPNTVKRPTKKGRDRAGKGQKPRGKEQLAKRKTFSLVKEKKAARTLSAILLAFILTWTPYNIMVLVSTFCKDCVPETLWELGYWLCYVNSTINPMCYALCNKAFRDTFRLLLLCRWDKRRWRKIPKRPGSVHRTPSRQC
Outline: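 Compounds were tested at 15 concentrations in three independent runs. Dye-loaded CHRM1-CHO cells were exposed 5 min at room temperature before stimulation by acetylcholine added at 50nM. Intracellular calcium was read kinetically on FDSS for 3 min.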

[12] = cAMP Responsive Elements (CRE) small molecule agonists, cell-based qHTS assay (AID 1963590)
Outline: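 Beta-lactamase reporter readout: LiveBLAzer B/G FRET substrate, 2 h at room temperature, added after 3 h compound treatment of CRE-bla HEK 293T cells at 37 C/5% CO2.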

[13] = cAMP Responsive Elements (CRE) small molecule antagonists, cell-based qHTS assay (AID 1963591; active means well fitted inhibition curve with a large enough effect in the signal ratio in the repeat runs, not every such curve was filed as active; the % refers to the signal ratio)
Outline: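 HEK293T CRE-bla; 18 h preincubation; compound pin-transfer; NKH477 0.25 uM final, 3 h, 37 C; LiveBLAzer FRET substrate 2 h RT.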

[14] = biological target: Beta-2 adrenergic receptor (Homo sapiens) (UniProt P07550); experiment: Adrenergic beta2 receptor (ADRB2) small molecule antagonists, cell-based qHTS assay (AID 1963592); further: series mostly up to about 92 µM; nearly all actives have a fitted effect of over 50% in size
Beta-2 adrenergic receptor (Homo sapiens), sequence (P07550 whole entry, looked up): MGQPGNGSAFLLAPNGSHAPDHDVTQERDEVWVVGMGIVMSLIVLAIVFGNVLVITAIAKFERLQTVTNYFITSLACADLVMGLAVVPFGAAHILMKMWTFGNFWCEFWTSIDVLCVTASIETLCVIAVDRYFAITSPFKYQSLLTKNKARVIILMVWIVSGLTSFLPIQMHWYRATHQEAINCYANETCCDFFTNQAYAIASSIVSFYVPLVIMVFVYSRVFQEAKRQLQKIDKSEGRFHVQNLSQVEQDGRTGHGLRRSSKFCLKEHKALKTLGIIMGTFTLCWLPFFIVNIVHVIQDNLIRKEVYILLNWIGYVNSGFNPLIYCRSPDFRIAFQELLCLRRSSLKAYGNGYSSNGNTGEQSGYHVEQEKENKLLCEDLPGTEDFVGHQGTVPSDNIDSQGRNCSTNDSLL
Outline: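 Assay format: CHO-ADRB2 cells, 18-20hr seeding at 37C/5% CO2, then compound plus 1nM isoproterenol agonist mix for 0.5hr RT. Homogeneous time-resolved fluorescence cAMP detection after 1hr, expressed as 665/615 nm ratio.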

[15] = biological target: D(2) dopamine receptor (Homo sapiens) (UniProt P14416); experiment: Dopamine D2 receptor (DRD2) small molecule agonists, cell-based qHTS assay (AID 1963594); further: nearly all actives have a fitted effect of over 35% in size
D(2) dopamine receptor (Homo sapiens), sequence (P14416 whole entry, looked up): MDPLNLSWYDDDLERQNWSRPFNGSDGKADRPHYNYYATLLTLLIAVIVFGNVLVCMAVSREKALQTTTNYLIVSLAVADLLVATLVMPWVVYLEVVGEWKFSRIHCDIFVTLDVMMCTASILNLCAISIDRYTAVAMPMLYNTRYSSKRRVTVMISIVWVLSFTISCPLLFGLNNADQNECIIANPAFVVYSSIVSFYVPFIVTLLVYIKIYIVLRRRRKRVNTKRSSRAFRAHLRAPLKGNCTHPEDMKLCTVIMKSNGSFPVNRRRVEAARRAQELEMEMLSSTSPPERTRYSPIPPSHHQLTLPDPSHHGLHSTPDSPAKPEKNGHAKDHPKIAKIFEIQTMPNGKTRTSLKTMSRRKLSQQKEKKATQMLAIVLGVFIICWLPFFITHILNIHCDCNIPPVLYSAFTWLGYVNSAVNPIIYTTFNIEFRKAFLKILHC
Outline: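 cAMP accumulation in DRD2-HEK293 cells measured by HTRF after 1 h detection; compounds added 10 min before NKH477 (200nM […]) forskolin-analogue stimulation, 30 min at room temperature, with Ro20-1724 present at 0.1 mM final.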

[16] = p53 small molecule agonists, cell-based qHTS assay (AID 1963582; active means well fitted activation curve with a large enough effect in the signal ratio in the repeat runs, not every such curve was filed as active; the % refers to the signal ratio)
Outline: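 Fluorescence intensity read-out of a beta-lactamase reporter under a p53 response element. Cells were exposed to DMSO-dissolved compounds for 16 h at 37 C, then developed with FRET substrate for 2 h at RT.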

[17] = biological target: Muscarinic acetylcholine receptor M1 (Homo sapiens) (UniProt P11229); experiment: Cholinergic receptor muscarinic 1 (CHRM1) small molecule agonists, cell-based qHTS assay (AID 1963589); further: nearly all actives have a fitted effect of over 35% in size
Outline: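 Calcium flux read-out: kinetic fluorescence at 1 sec intervals after pin-tool compound addition to dye-loaded CHRM1-CHO cells (human M1). Agonist mode; 15 concentrations tested in triplicate independent runs.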

[18] = biological target: Beta-2 adrenergic receptor (Homo sapiens) (UniProt P07550); experiment: Adrenergic beta2 receptor (ADRB2) small molecule agonists, cell-based qHTS assay (AID 1963593);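 further: CHO cells stably overexpressing human ADRB2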
Outline: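 CHO cells stably over-expressing ADRB2 were plated overnight at 37C, then dosed with compounds plus a stimulation mix containing 100uM IBMX and 25uM Ro-20-1724 for 0.5hr at room temperature. cAMP was measured by HTRF competition, 1hr.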

[19] = biological target: D(2) dopamine receptor (Homo sapiens) (UniProt P14416); experiment: Dopamine D2 receptor (DRD2) small molecule antagonists, cell-based qHTS assay (AID 1963595; active means well fitted inhibition curve with a large enough effect in the signal ratio in the repeat runs, with a control signal flat; the % refers to the signal ratio)
Outline: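 Antagonism was scored as restored cAMP in HEK293-DRD2 cells. These cells were stimulated with 200 nM NKH477 and 12 nM quinpirole for 30 min at room temperature, in the presence of 0.1 mM Ro20-1724.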

[20] = biological target: 5-hydroxytryptamine receptor 2A (Homo sapiens) (UniProt P28223); experiment: 5-hydroxytryptamine receptor 2A (HTR2A) small molecule antagonists, cell-based qHTS assay (AID 1963586); further: nearly all actives have a fitted effect of over 45% in size
Outline: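 CHO cells stably expressing human HTR2A were plated for 18 h at 37 C, then loaded with calcium dye for 1 h. Compounds were preincubated 5 min at room temperature before DOI (4 nM solution) was added. Kinetic fluorescence was read for 3 min.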
On the % scale 0 is the no-effect control and ±100 the full control effect.

CCN(CC)CC
inactive: Potency [1] | Potency [2] | Potency [3] | Potency [4] | Potency [5] | Potency [6] | Potency [7] | Potency [8] | Potency [9] | Potency [10] | Potency [11] | Potency [12] | Potency [13] | Potency [14] | Potency [15]

CCCCCOC(=O)CCCCC
inactive: Potency [1] | Potency [2] | Potency [3] | Potency [4] | Potency [5] | Potency [6] | Potency [7] | Potency [8] | Potency [9] | Potency [16] | Potency [11] | Potency [17] | Potency [13] | Potency [14] | Potency [18] | Potency [15] | Potency [19]

Brc1c(NC2=NCCN2)ccc2nccnc12
inactive: Potency [1] | Potency [2] | Potency [3] | Potency [4] | Potency [5] | Potency [6] | Potency [7] | Potency [8] | Potency [16] | Potency [12] | Potency [13] | Potency [14] | Potency [18] | Potency [15] | Potency [19]

O=C1c2ccccc2C(=O)N1CCc1noc(-c2ccc(CN3CCCCCC3)s2)n1
inactive: Potency [1] | Potency [2] | Potency [3] | Potency [4] | Potency [5] | Potency [6] | Potency [7] | Potency [8] | Potency [9] | Potency [20] | Potency [17] | Potency [14] | Potency [15]
active: Potency [11] 0.273 µM

Clc1ccc(C(Cn2ccnc2)OCc2ccc(Sc3ccccc3)cc2)c(Cl)c1 (stereo not given)
inactive: Potency [1] | Potency [2] | Potency [3] | Potency [4] | Potency [5] | Potency [6] | Potency [7] | Potency [8] | Potency [9] | Potency [16] | Potency [11] | Potency [17] | Potency [12] | Potency [13] | Potency [14] | Potency [15] | Potency [19]

CCCCNc1cc(C(=O)O)cc(S(N)(=O)=O)c1Oc1ccccc1
inactive: Potency [1] | Potency [2] | Potency [3] | Potency [4] | Potency [5] | Potency [6] | Potency [7] | Potency [8] | Potency [9] | Potency [10] | Potency [17] | Potency [12] | Potency [13] | Potency [14] | Potency [15] | Potency [19]

[O-][N+](=Nc1ccccc1)c1ccccc1
inactive: Potency [1] | Potency [2] | Potency [3] | Potency [4] | Potency [5] | Potency [6] | Potency [7] | Potency [8] | Potency [9] | Potency [16] | Potency [11] | Potency [17] | Potency [12] | Potency [13] | Potency [14] | Potency [18] | Potency [15] | Potency [19]

CCCCCCC1CCC(=O)O1 (stereo not given)
inactive: Potency [1] | Potency [2] | Potency [3] | Potency [4] | Potency [5] | Potency [6] | Potency [7] | Potency [8] | Potency [9] | Potency [20] | Potency [10] | Potency [11] | Potency [17] | Potency [13] | Potency [14] | Potency [15] | Potency [19]

CNCCC(Oc1ccc(C(F)(F)F)cc1)c1ccccc1 (stereo not given)
active: Potency [1] 26.9 µM | Potency [2] 38.4 µM
inactive: Potency [3] | Potency [4] | Potency [5] | Potency [6] | Potency [7] | Potency [8] | Potency [9] | Potency [16] | Potency [12] | Potency [13] | Potency [19]

Clc1cccc(Cl)n1
inactive: Potency [1] | Potency [2] | Potency [3] | Potency [4] | Potency [5] | Potency [6] | Potency [7] | Potency [8] | Potency [9] | Potency [20] | Potency [10] | Potency [11] | Potency [17] | Potency [12] | Potency [13] | Potency [14] | Potency [18] | Potency [15] | Potency [19]

COc1ccc2cc(CCC(C)=O)ccc2c1
inactive: Potency [1] | Potency [2] | Potency [3] | Potency [4] | Potency [5] | Potency [6] | Potency [7] | Potency [8] | Potency [9] | Potency [16] | Potency [12] | Potency [13] | Potency [14] | Potency [19]

CC1=CCC(C(C)C)C=C1 (stereo not given)
inactive: Potency [1] | Potency [2] | Potency [3] | Potency [4] | Potency [5] | Potency [6] | Potency [7] | Potency [8] | Potency [16] | Potency [20] | Potency [10] | Potency [11] | Potency [17] | Potency [13] | Potency [14] | Potency [15] | Potency [19]

O=C(O)c1ccccc1Nc1cc(Cl)ccc1C(=O)O
inactive: activity change, negative = cytotoxicity [1] 0.544% [at 19 µM] | activity change [2] -1.18% [at 11.8 µM, hits give high values] | activation [3] 0.0094% [at 15.8 µM] | activation [4] -0.251% [at 11.8 µM] | activation [5] -15.2% [at 13.5 µM] | activation [6] -10.2% [at 13.6 µM] | activity change, negative = cytotoxicity [7] -16.4% [at 13.5 µM] | activity change, negative = cytotoxicity [8] -20.9% [at 13.5 µM] | activity change, negative = cytotoxicity [9] -5.7% [at 13.5 µM] | activation [16] 1.24% [at 13.5 µM] | activity, negative = inhibition [11] 22.2% [at 12.6 µM] | activation [17] 0.0185% [at 15.8 µM] | activity change, negative = inhibition [14] 5.54% [at 19 µM] | activation [18] -0.399% [at 19 µM] | activity change, negative = inhibition [19] -1.66% [at 18.9 µM]

CN(C)CC/C=C1\c2ccccc2COc2ccccc21
inactive: Potency [1] | Potency [2] | Potency [3] | Potency [4] | Potency [5] | Potency [6] | Potency [7] | Potency [8] | Potency [9] | Potency [16] | Potency [12] | Potency [13] | Potency [15] | Potency [19]

C[C@@H]1C[C@H]2O[C@@]3(O[C@@H]2C(C)(C)O)[C@H](O)[C@@]2(C)[C@@H]4CC[C@H]5C(C)(C)[C@@H](O[C@@H]6OC[C@@H](O)[C@H](O)[C@H]6O)CC[C@@]56C[C@@]46CC[C@]2(C)[C@@H]13
inactive: Potency [1] | Potency [2] | Potency [3] | Potency [4] | Potency [5] | Potency [6] | Potency [7] | Potency [8] | Potency [9] | Potency [10] | Potency [11] | Potency [17] | Potency [14] | Potency [19]
